These results are taken from ChEMBL document CHEMBL2218924, “A broad activity screen in support of a chemogenomic map for kinase signalling research and drug discovery” (Biochem J, 2013).

In general, residual activity refers to the signal under treatment as a percentage of the control signal.

For the experiment, the target named is T1, Tyrosine-protein kinase ZAP-70 (Homo sapiens) (UniProt P43403).
T1 sequence (whole entry): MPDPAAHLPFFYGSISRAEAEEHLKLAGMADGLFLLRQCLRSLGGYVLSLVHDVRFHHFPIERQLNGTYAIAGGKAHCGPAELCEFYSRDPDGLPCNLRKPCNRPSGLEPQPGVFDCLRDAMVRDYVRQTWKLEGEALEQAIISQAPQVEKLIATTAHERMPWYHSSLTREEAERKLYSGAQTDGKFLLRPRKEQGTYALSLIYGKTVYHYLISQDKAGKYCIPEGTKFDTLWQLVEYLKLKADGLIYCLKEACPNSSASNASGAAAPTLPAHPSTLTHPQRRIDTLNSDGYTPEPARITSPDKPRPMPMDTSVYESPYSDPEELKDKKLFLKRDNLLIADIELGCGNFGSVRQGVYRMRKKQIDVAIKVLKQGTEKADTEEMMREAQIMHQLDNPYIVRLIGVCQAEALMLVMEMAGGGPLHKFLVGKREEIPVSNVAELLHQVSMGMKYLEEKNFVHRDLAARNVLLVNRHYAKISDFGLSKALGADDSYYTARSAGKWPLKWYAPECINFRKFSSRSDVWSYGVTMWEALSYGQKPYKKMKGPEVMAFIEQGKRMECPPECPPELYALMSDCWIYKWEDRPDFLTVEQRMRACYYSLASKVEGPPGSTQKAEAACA
To be noted: at 10 µM.
As for `COc1cc2ncnc(Nc3ccc(Oc4ccccc4)cc3)c2cc1OC`, the residual activity is 114%.
As to `O=c1c2ccccc2[nH]c(=S)n1CCN1CCC(=C(c2ccc(F)cc2)c2ccc(F)cc2)CC1`, the residual activity turned out to be 94%.
Under `COc1ccc(-c2cnc3c(-c4ccsc4)cnn3c2)cc1` stands 128%; under `N#Cc1cnc2cnc(NCc3cccnc3)cc2c1Nc1ccc(F)c(Cl)c1`, 38%; under `COc1cc2ncnc(Nc3cccc(Cl)c3)c2cc1OC`, 125%.
On to `NC(=O)c1ccc(-c2nc(-c3ccc4c(c3)OCCO4)c(-c3ccccn3)[nH]2)cc1`, for which the residual activity turned out to be 86%.
In the case of `O=[N+]([O-])c1ccc(-c2nc(-c3ccc(F)cc3)c(-c3ccncc3)[nH]2)cc1` it was 122%; in that of `Oc1ccc(-c2nc(-c3ccc(F)cc3)c(-c3ccncc3)[nH]2)cc1`, 119%; in that of `O=C1NC(=O)c2c1c1c3ccccc3[nH]c1c1[nH]c3cc(Br)ccc3c21`, 90%.
Consider `O=C1Nc2ccc(Br)cc2/C1=C\c1cc2c([nH]1)CCCC2`, for which the residual activity was 124%.
As for `CNc1cc2c(Nc3cccc(Br)c3)ncnc2cn1`, the residual activity amounted to 108%.
Under `CN(C)c1ccc(/C=C2\C(=O)Nc3ccccc32)cc1` stands 115%; under `CO[C@@H]1[C@H](N(C)C(=O)c2ccccc2)C[C@H]2O[C@]1(C)n1c3ccccc3c3c4c(c5c6ccccc6n2c5c31)C(=O)NC4`, 60%.
On to `CC(C)[C@H](CO)Nc1nc(Nc2cc(N)cc(Cl)c2)c2ncn(C(C)C)c2n1`, for which the residual activity came to 98%.
As for `CO[C@H]1C[C@@H]2CC[C@@H](C)[C@@](O)(O2)C(=O)C(=O)N2CCCC[C@H]2C(=O)O[C@H]([C@H](C)C[C@@H]2CC[C@@H](O)[C@H](OC)C2)CC(=O)[C@H](C)/C=C(\C)[C@@H](O)[C@@H](OC)C(=O)[C@H](C)C[C@H](C)/C=C/C=C/C=C/1C`, the residual activity worked out at 121%.
